According to PubChem BioAssay AID493067 (National Center for Advancing Translational Sciences (NCATS), 2011):
Records with an inconclusive call do not appear. Activity calls are given as the source filed them. Calls come from the whole dose curve; as a rule, active = well fitted activation curve with a large enough effect; inconclusive = small, poorly fitted or top-dose-only effect; inactive = flat fitted curve, though single readings scatter.

Assay: Confirmation Concentration-Response Assay for qHTS Assay for Epigenetic Modulators
Conditions: murine C127i LDR cells, GFP reporter derepression, 30 h; series mostly up to 46.1 µM; GFP activation: at the top concentration
Text: NIH Molecular Libraries Screening Centers Network [MLSCN] NIH Chemical Genomics Center [NCGC] MLSCN Grant: 1 X01 MH079860-01 Assay Provider: Elisabeth D. Martinez, University of Texas SW Medical Center NCGC Assay Overview: This assay, used for the primary screen, was employed here to confirm actives identified from the Locus Derepression (LDR) assay (PubChem AID 1865). The LDR assay detects the derepression of a GFP reporter that is stably integrated in a region of the genome of murine c127i mammary cells that is presumably silenced. Compounds that derepress or induce this reporter locus are identified by enumerating GFP positive cells using an Acumen Explorer Ex3 (TTP Labtech) laser-scanning microplate cytometer.
NCGC Assay Protocol Summary: Three hundred LDR cells in 5 uL per well were dispensed into black, clear-bottom 1536-well plates. Twenty-three nL compound was transferred to the assay plate and cells were incubated 30 hours at 37 C. Medium was removed, cells were washed two times with PBS, and GFP-positive cells were enumerated as fluorescent objects between the sizes of 20 to 120 um width and depth using an Acumen Explorer Ex3 (TTP Labtech) laser-scanning microplate cytometer. For further details, see Johnson, RL, Huang, W, Jadhav, A, Austin, CP, Inglese, J, Martinez, ED (2008). A quantitative high-throughput screen identifies potential epigenetic modulators of gene expression. Anal Biochem 375: 237-48.

Potency, active:
CN(C)S(=O)(=O)c1ccc2c(c1)/C(=C/c1cc3c([nH]1)CCCC3)C(=O)N2 14.1 µM
CCc1nnc(NC(=O)c2cccc(C(=O)Nc3nnc(CC)s3)n2)s1 7.94 µM
Cc1cccn2c(=O)c(/C=C3\SC(=S)N(CC(C)C)C3=O)c(NCCCOC(C)C)nc12 3.55 µM
Cc1cc(N2CCN(c3ccc([N+](=O)[O-])c4cccnc34)CC2)c2ccccc2n1 12.6 µM
O=C(O)CCCCCN1C(=O)/C(=C\c2ccc(-c3ccc(Cl)cc3)o2)SC1=S 7.94 µM
COc1cccc(/C=N/Nc2nc(Nc3ccccc3)nc(-n3nc(C)cc3C)n2)c1O 3.98 µM
COc1ccc2c(C)nc(Nc3nc(-c4ccccc4)cc(=O)[nH]3)nc2c1 4.47 µM
CC1=C/C(=N\NC(=S)Nc2cccnc2)CC(C)(C)C1 3.16 µM
O=C(CSc1cccc[n+]1[O-])c1ccccc1Br 25.1 µM
S=C(Nc1ccccc1)c1ccccn1 15.8 µM
N#Cc1sc2nc(-c3ccccc3)cc(C(F)(F)F)c2c1N 15.8 µM
CC(=O)[C@H](CC(C)C)NC(=O)[C@@H](CC(C)C)NC(=O)[C@H](CC(C)C)NC(=O)OCc1ccccc1 3.98 µM
N#CC1=C(N)n2c(s/c(=C\c3cccs3)c2=O)=C(C#N)C1c1cccs1 (stereo not drawn) 15.8 µM
CCN(CC)c1ccc2c(c1)oc(=O)c1c(Cl)cc(=O)oc12 3.98 µM
COCCNC(=S)N/N=C(\C)c1ccccc1O 6.31 µM
CCOC(=O)c1cc2c(=O)n3ccccc3nc2n(Cc2ccco2)c1=NC(=O)c1ccc(Br)cc1 15.8 µM

GFP activation, inactive:
CCc1ccc(NC(=O)C2CCC(CNS(=O)(=O)c3ccc4c(c3)CC(C)N4C(C)=O)CC2)cc1 (stereo not drawn) 3.66%
Cc1nc(CSc2nsc(/C=C/N(C)C)c2C#N)cs1 1.2%
CCOc1ccc(NC(=O)c2nc(S(=O)(=O)Cc3ccccc3F)ncc2Cl)cc1 -3.66%
CCOn1c(=O)c[n+]([O-])c2ccccc21 11.4%
CN(c1ccccc1)S(=O)(=O)c1nnc(NC(=O)c2ccccc2)s1 -1.8%
Cc1ccc(/C=[N+](\[O-])c2ccc(N(C)C)cc2)c2nsnc12 1.81%
Oc1ccc(Br)cc1C=Nc1ccc2c3c(cccc13)CC2 5.39%
